Bioassay records deposited in PubChem by National Center for Advancing Translational Sciences (NCATS).
JMJD2A Tudor inh: inhibitors of human JMJD2A Tudor domain; O75164; AlphaScreen JMJD2A-Tudor / H3K4me3 peptide binding; Potency, µM (highest dose often 114 µM), for inactives: top-dose activity change, negative = inhibition, hits mostly inhibitors; 390,000 tested, 4.4% active; AID 504339; also: % is scaled to controls: 0 for no effect and ±100 for the full control effect; nearly all actives have a fitted effect of over 50% in size
12-LOX inh: inhibitors of human 12S-lipoxygenase ALOX12; purified 12hLO, xylenol orange hydroperoxide absorbance; Potency, µM (highest dose often 108 µM), for inactives: at the highest dose activity change, negative = inhibition, usual class: inhibitors; 580,000 tested, 1.1% active; AID 1671190; also: % is scaled to controls: 0 for no effect and ±100 for the full control effect
Target sequence (P18054 whole entry, looked up): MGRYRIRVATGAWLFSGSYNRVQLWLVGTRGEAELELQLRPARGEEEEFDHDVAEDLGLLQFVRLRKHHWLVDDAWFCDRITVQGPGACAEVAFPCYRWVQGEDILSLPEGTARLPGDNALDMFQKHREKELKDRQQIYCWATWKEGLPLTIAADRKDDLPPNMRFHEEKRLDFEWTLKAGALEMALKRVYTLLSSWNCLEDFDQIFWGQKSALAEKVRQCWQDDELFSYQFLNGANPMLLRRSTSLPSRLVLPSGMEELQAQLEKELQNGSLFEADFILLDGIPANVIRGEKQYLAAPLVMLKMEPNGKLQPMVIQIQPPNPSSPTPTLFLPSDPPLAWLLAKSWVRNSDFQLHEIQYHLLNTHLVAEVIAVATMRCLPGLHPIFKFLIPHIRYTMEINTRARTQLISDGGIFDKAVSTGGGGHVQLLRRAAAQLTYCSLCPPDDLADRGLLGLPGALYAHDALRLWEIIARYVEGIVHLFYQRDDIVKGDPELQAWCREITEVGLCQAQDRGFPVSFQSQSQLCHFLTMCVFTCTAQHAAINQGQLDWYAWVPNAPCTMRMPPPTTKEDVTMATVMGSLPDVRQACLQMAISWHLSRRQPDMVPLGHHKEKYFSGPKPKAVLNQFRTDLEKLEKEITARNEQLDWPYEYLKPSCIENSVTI
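Hydroperoxide product was detected by ferrous iron/xylenol orange as the 573 to 405 nm absorbance ratio. Arachidonic acid at 40 uM (final) was turned over for 30 min at room temperature by 150 nM human 12hLO, pH 7.0 Hepes buffer, after 15 min compound preincubation.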
G9a block: G9a (human) methyltransferase inhibition; AID 504332; G9a H3K9 monomethylation, AlphaScreen, 2 h; 350,000 tested, 8.8% active; Q96KQ7; Potency, µM (highest dose often 102 µM), for inactives: at the highest dose activity, negative = inhibition, hits mostly inhibitors; also: % is scaled to controls: 0 for no effect and ±100 for the full control effect; nearly all actives have a fitted effect of over 75% in size
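Step 1: enzyme (final 20 nM) with compound, 15 min RT. Step 2: substrate peptide 500 nM and SAM 20 uM, 2 h RT. Step 3: anti-H3K9me1 antibody and AlphaScreen beads, 10 min, then plate read.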
PLK1 PBD inh: blocks phosphopeptide binding to human PLK1 polo-box domain; P53350; Potency, µM, without a hit: max response, negative = inhibition, hits mostly inhibitors; Plk1 PBD binding of FITC phosphopeptide, fluorescence polarization; AID 720504; 360,000 tested, 2.8% active; also: series mostly up to about 57 µM; % is scaled to controls: 0 for no effect and ±100 for the full control effect; nearly all actives have a fitted effect of over 65% in size
BAZ2B block: blocks human BAZ2B. Q9UIF8. AlphaScreen BAZ2B-H3K14Ac peptide displacement. Potency, µM (doses to about 114 µM), inactives show at the highest dose activity change, negative = inhibition, hits mostly inhibitors. 360,000 tested, 4.4% active. AID 504333; also: % is scaled to controls: 0 for no effect and ±100 for the full control effect; nearly all actives have a fitted effect of over 60% in size
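Protein-peptide AlphaScreen: BAZ2B 50 nM, b-H3K14Ac 50 nM, 1x PBS pH 7.4 + 0.01% Tween-20. Preincubation 30 min RT; cpd 30 min RT (top 110 uM); beads 20 min RT, light-protected.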
HP1b chromo inh: HP1-beta chromodomain-methylated histone interaction inhibition; Potency, µM (highest dose often 114 µM), for the others: at the highest dose activity change, negative = inhibition, actives largely listed as inhibitors; 390,000 tested, 0.56% active; AlphaScreen HP1-beta / biotin-H3K9me3 peptide binding; also: nearly all actives have a fitted effect of over 70% in size
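HP1-beta protein (50 nM final) preincubated 30 min at room temperature with biotinylated H3(1-18)K9me3 peptide (50 nM) in PBS pH 7.4, 0.01% Tween-20, then compound added for 30 min. AlphaScreen streptavidin donor/nickel chelate acceptor beads (10 ug/mL final), 30 min dark, luminescence read.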
Active calls of the source: *; ? = inconclusive; / = no result shown; ! = not confirmed by another sample; [ ] = another dose, or the depositor's remark. Most compounds without a hit are left out; they make up all but 9% or so of the library. Calls follow the shape of the dose curve; as a rule, active = well fitted curve in the direction sought with a large enough effect; inconclusive = small, poorly fitted or top-dose-only effect, or another doubt; inactive = no such curve, though single readings can be large; an effect the other way counts as inactive or inconclusive. Potency is read from the fitted curve at half-maximal effect.

SMILES | JMJD2A Tudor inh | 12-LOX inh | G9a block | PLK1 PBD inh | BAZ2B block | HP1b chromo inh
CC(C)c1ccc(NC(=O)N[C@H]2CO[C@H]3[C@@H]2OC[C@H]3OC(=O)Nc2ccc(Oc3ccccc3)cc2)cc1 | / | -9% | / | / | / | /
COc1ccc(NC(=O)C2CCN(S(=O)(=O)c3ccc4c(c3)CCCC(=O)N4)CC2)cc1OC | -2% | 0% | 1%[59 µM] | / | 7%[57.1 µM] | 34%
COc1ccccc1N1C(=O)CSC1=NC(=O)c1ccccc1 | -2% | -1% | / | -1% | -4% | 36%
COc1ccc(-c2noc(CCC(=O)N(C)c3cc(Cl)ccc3OC)n2)cc1 | 8% | 0% | 17%[59 µM] | / | 7% | 39%
C=C(C)C(=O)Nc1ccc2c(c1)OCCOCCOCCO2 | 18µM* | 0% | 10µM* | -21% | 11µM* | 13µM*
CC(C)C(=O)NC(=S)Nc1ccccc1C(=O)NC1CCCCC1 | -19% | -19% | 50µM* | ? | -5% | -2%
Nc1nc(-c2ccco2)nn1C(=O)c1cccnc1 | -6% | -7% | 50µM* | -10% | 7% | 63%
S=C(NCCc1c[nH]c2ccccc12)Nc1ccc(Br)cc1 | / | 32µM* | / | / | / | /
O=C(Oc1ccc(=O)n(-c2ccccc2)n1)c1cccc(Cl)c1 | -8% | 0% | / | 6.7µM* | 6% | 49%
COC(=O)C1=C(C)NC(=S)NC1c1cccc(OC)c1 (stereo not given) | / | -25% | / | / | / | /
CCNC(=O)NC(=O)CSc1ccc2ccccc2c1 | ? | -3% | 1% | 27µM* | 0% | ?
COc1ccc(Cc2n[nH]c(=S)n2-c2ccc3c(c2)OCCO3)cc1 | 6.3µM* | ? | 8.9µM* | -2% | -23% | 13%
Cc1ccc(CNC(=O)c2ccc(CNS(=O)(=O)c3ccc4c(c3)C(C)(C)C(=O)N4C)cc2)o1 | -26% | 5% | 45µM* | -6% | -34% | 18%
Cc1ccc(Cl)cc1NC(=S)NCCSc1ccccc1 | / | -95% | / | / | / | /
O=C1C2CC=CCC2C(=O)N1c1ncn[nH]1 (stereo not given) | -13% | -18% | -28%[59 µM] | 3% | ? | 6%
O=[N+]([O-])c1ccccc1S(=O)(=O)NCc1ccco1 | -22% | -20% | -13% | -4% | -23% | 24%
O=C(N/N=C/c1cc2c3c(c1O)CCCN3CCC2)c1ccccc1O | 45µM* | ? | ? | -10% | 32µM* | -15%
CSc1ccccc1C(=O)Nc1cccc(C)c1 | -7% | -23% | 45µM* | -1% | 3% | 37%
CCOc1ccccc1Nc1sc(C(=O)c2ccccc2)c(N)c1C(=O)Nc1ccccc1 | ? | -1% | 11µM* | / | ? | -4%
CCN(C(=O)COC(=O)CSc1ccc([N+](=O)[O-])cc1)C1CCS(=O)(=O)C1 (stereo not given) | 35µM* | 12% | 18% | 7.5µM* | -5% | 50µM*
C[C@H](NC(=O)OCc1ccccc1)C(=O)NNC(=O)[C@H](C)NC(=O)OCc1ccccc1 | -21% | 2% | 11%[59 µM] | -3% | 9% | 36%
CN(CC(=O)Nc1c(Cl)cccc1Cl)C(=O)c1cccc(-n2cccc2)c1 | 14µM* | -21% | 3%[0.501 µM] | ? | 35µM* | 32µM*
O=C(OC(c1ccccc1)c1nccc2ccccc12)c1cc([N+](=O)[O-])cc([N+](=O)[O-])c1 (stereo not given) | ? | -10% | 10µM* | -7% | ? | ?
COCCNc1ncnc2c1cnn2Cc1ccccc1Cl | -8% | 10% | 15% | -10% | 3% | 32%
Nc1nc2ncc(CNc3ccc(C(=O)N[C@@H](CCC(=O)O)C(=O)O)cc3)nc2c(=O)[nH]1 | -15% | 103% | 13%[21.5 µM] | -2% | -1% | 31%
SMILES | JMJD2A Tudor inh | 12-LOX inh | G9a block | PLK1 PBD inh | BAZ2B block | HP1b chromo inh
Cc1ccc(C2NNC(=O)C2NC(=O)c2ccccc2)cc1 (stereo not given) | ? | 25µM* | 2.2µM* | -26% | -7% | 1%
CC(=O)c1ccc(NC(=O)COC(=O)c2c[nH]c3ccccc23)cc1 | -12% | -3% | 1%[12.7 µM] | 2% | -2% | 26%
Cc1ccc(-n2ncc3c(NCc4ccco4)ncnc32)c(C)c1 | -27% | ? | 50µM* | 1% | ? | 24%
CCc1ccc(C(=O)NNC(=O)OC)cc1 | ? | 40% | -12%[59 µM] | 9.5µM* | -2% | ?
COC(=O)C1=C(C)NC(=O)NC1c1ccc(-c2ccc(F)cc2)o1 (stereo not given) | -21% | ? | ? | 5% | -23% | 5%
O=c1[nH]c(-c2cccnc2)nc2ccccc12 | 8% | -22% | -27% | -1% | 5% | 26%
CC1=C[C@@H](CNCc2ccccc2)[C@H](C(C)C)C[C@H]1Cc1nc2c(C)cccc2[nH]1 | / | 63µM* | / | / | / | /
COCCn1c(C)cc2c(c1=O)C(c1ccco1)C(C#N)=C(N)O2 (stereo not given) | -19% | 0% | 22%[59 µM] | -14% | 7% | 1%
Cc1c(C(=O)Nc2ccc(N3C[C@@H](C)O[C@@H](C)C3)nc2)cccc1-c1ccc(OC(F)(F)F)cc1 | / | 14%[57.4 µM] | / | / | / | /
COc1cc(/C=C/c2cccc[n+]2C)ccc1OCC(=O)Nc1ccccc1 | -10% | ? | 45µM* | -3% | -15% | 9%
COc1ccc(NC(=O)C/C(C)=N/NC(=O)C(=O)Nc2cccc(Cl)c2C)c(OC)c1 | -16% | 0% | 56µM* | -11% | 27% | 34%
Cc1ccc(NC(=O)CCNC(=O)c2ccc(Br)cc2)cc1S(=O)(=O)N1CCCCCC1 | -18% | -8% | 50µM* | -5% | 1% | 6%
COC(=O)C1=C(C)N(Cc2ccc(Cl)cc2)C(=S)NC1c1ccccc1 (stereo not given) | / | 40µM* | / | / | / | /
O=C(COC(=O)c1ccc([N+](=O)[O-])o1)Nc1cccc(S(=O)(=O)N2CCCCC2)c1 | -35% | -20% | ? | -7% | / | -15%
Cn1nnc(NC(=O)c2ccc3ccccc3c2)n1 | -35% | 1% | 7%[59 µM] | -2% | -1% | 12%
CCCCn1c(CNC(=O)C(C)(C)C)nc2ccccc21 | 0% | 10% | 4%[59 µM] | -6% | -4% | 32%
CCC1(C(=O)OC)NC(c2ccco2)C2C(=O)N(c3ccccc3)C(=O)C21 (stereo not given) | -5% | 0% | 9%[59 µM] | -10% | 5% | 54%
CC(=O)c1ccc(OCCCCCCCOc2ccc(C(C)=O)cc2)cc1 | -6% | / | / | -21% | 6% | 40%
CN1C(=O)/C(=C2\SC(=S)N(CCCCCC(=O)O)C2=O)c2ccccc21 | ? | -3% | -27% | ? | -21% | 40µM*
CC(C)Cn1c(-c2csc3ccccc23)n[nH]c1=S | 79µM* | ? | ? | -12% | -9% | 2%
COc1cc(OC)c(OC)cc1CN1CCN(C(=O)CC(C)C)CC1 | 1.6µM* | ? | 18µM* | 6% | ? | ?
CC(O)CCC(=O)NNC(=S)Nc1ccccc1 (stereo not given) | -7% | -9% | 6%[12.7 µM] | 3% | 3% | 14%
O=C(COc1ccc(Cl)cc1Cl)NCCN1CCCCC1 | / | ? | / | 3% | / | /
